Experimental findings from the supplement of paper PMC8047044 are described below.

Molecules are shown by their SMILES. Several values for one entry are separate records, joined by “and”; a condition that tells them apart may be missing. Equal entries are not always repeated. Structures can show the parent of a compound that is named as a salt.

In this assay the test system is Neuro-2a. Put plainly: neurite formation score, plate-normalized to DMSO control mean 5.04 (score (0-8 scale)); higher = more or longer neurites. The note with it: 0.1 µM. On the procedure: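 Neuro-2a mouse neuroblastoma cells in PLL-coated 96-well plates were pre-treated for 1 h in DMEM(+) with each kinase inhibitor at 0.1 µM, then switched to serum-free DMEM(-) with inhibitor to induce neurite outgrowth and fixed about 2-3 h later. Three blinded observers scored neurite formation from 0 (no neurites) to 8 (long neurites on almost all cells).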
`CCNc1nc(Nc2cc(F)c(C(=O)N3CCOCC3)cc2OC)ncc1C(F)(F)F` gave a neurite formation score of 3.75.

In turn, `Cc1c(NC(=O)c2ccc(C(C)(C)C)cc2)cccc1-c1cn(C)c(=O)c(Nc2ccc(C(=O)N3CCOCC3)cc2)n1` showed a neurite formation score of 5.04. The value for `CCC(=O)Nc1cccc(Oc2nc(Nc3ccc(N4CCN(C)CC4)cc3OC)ncc2Cl)c1` was 4.25.

As for `CN(c1ncccc1CNc1nc(Nc2ccc3c(c2)CC(=O)N3)ncc1C(F)(F)F)S(C)(=O)=O`, the neurite formation score is 3.54 and 4.88. The compound `Cc1ccccc1-n1c(Cn2nc(-c3cccc(O)c3)c3c(N)ncnc32)nc2cccc(C)c2c1=O` returned a neurite formation score of 4.75.

Turning to `C[C@@]1(C(=O)Nc2ccc(F)nc2)CCCN1c1nc(Nc2cc(C3CC3)n[nH]2)c2cccn2n1`, the neurite formation score worked out at 4.38. Regarding `N#CCNC(=O)c1ccc(-c2ccnc(Nc3ccc(N4CCOCC4)cc3)n2)cc1` [CYT387 sulfate salt], the neurite formation score came to 4.92. The compound `NC(=O)c1ncn([C@@H]2O[C@H](CO)[C@@H](O)[C@H]2O)c1N` returned a neurite formation score of 5.54. The value for `COc1cc2/c(=N/c3ccc(Br)cc3F)nc[nH]c2cc1OCC1CCN(C)CC1` [Vandetanib (ZD6474)] was 5.09. The value for `CN1CCN(c2nc(C3=C(c4c[nH]c5ccccc45)C(=O)NC3=O)c3ccccc3n2)CC1` [Sotrastaurin (AEB071)] was 4.92; that for `CCOc1cc2ncc(C#N)c(Nc3ccc(F)c(Cl)c3)c2cc1NC(=O)/C=C/CN(C)C` [Pelitinib (EKB-569)] was 4.38; that for `FC(F)(F)c1ccc(CNc2ccc(Cc3c[nH]c4ncccc34)cn2)cc1` was 5.08. `CN1CCN(c2ccc(OC(F)(F)F)c(Nc3ncc4c(n3)-c3c(c(C(N)=O)nn3CCO)CC4)c2)CC1` showed a neurite formation score of 4.42. In the case of `C[C@@H]1CCNC(=O)c2cc3ccc(C(=O)Nc4nc5ccccc5n4CCCN(C)C)cc3n21`, the neurite formation score came out at 4.92. `C[S+]([O-])c1ccc(-c2nc(-c3ccc(F)cc3)c(-c3ccncc3)[nH]2)cc1` (configuration not stated): the neurite formation score came to 4.88.

In turn, `CCOc1ccc(Nc2ccc(/C(=C3C=C/C(=[N+](/CC)Cc4cccc(S(=O)(=O)[O-])c4)C=C/3C)c3ccc(N(CC)Cc4cccc(S(=O)(=O)O)c4)cc3C)cc2)cc1` [Brilliant Blue G] showed a neurite formation score of 2.08. As for `COc1cc2ncnc(Nc3ccc(O)c(Br)c3)c2cc1OC`, the neurite formation score is 5.09. In the case of `Nc1ncnc2n[nH]c(Nc3ccc(F)cc3)c12`, the neurite formation score worked out at 5.08. On to `COc1cccc(-c2cc(=O)c3ccccc3o2)c1N`, for which the neurite formation score is 5.04.

`NC(=O)Nc1cc(-c2cccc(F)c2)sc1C(=O)N[C@H]1CCCNC1` came in with a neurite formation score of 4.21. As to `CCn1c(-c2nonc2N)nc2c(C#CC(C)(C)O)ncc(OC[C@H]3CCCNC3)c21`, the neurite formation score is 3.25. As for `CNc1nc(Nc2ccc(C(=O)N3CCOCC3)cc2OC)ncc1Cl`, the figure is 4.58; as for `O=S(=O)(c1cccc2cnccc12)N1CCCNCC1` [Fasudil (HA-1077) HCl], 5.21; as for `CCCCOc1c(C(=O)c2c(F)cc(C)cc2F)c[nH]c2nncc1-2`, 4.92. Compound `COc1c(C)c(C(=O)c2ccc(N)c(C(=O)O)c2)n2ccccc12` gave a neurite formation score of 5.25.

In turn, `CNC(=O)c1cc(Oc2ccc(NC(=O)Nc3ccc(Cl)c(C(F)(F)F)c3)c(F)c2)ccn1` [Regorafenib hydrochloride] showed a neurite formation score of 4.92. As to `COc1ccc(-c2ccc3c(N4CCOCC4)nc(N4C[C@@H](C)O[C@@H](C)C4)nc3n2)cc1CO`, the neurite formation score stood at 4.25. `Oc1ccc(Nc2nc(-c3ccc(Cl)cc3)cs2)cc1`: the neurite formation score came to 2.42. The compound `Cc1cnc(Nc2ccc(OCCN3CCCC3)cc2)nc1Nc1cccc(S(=O)(=O)NC(C)(C)C)c1` gave a neurite formation score of 3.58. The value for `Cn1cc(C2=C(c3ccc(Cl)cc3Cl)C(=O)NC2=O)c2ccccc21` was 4.76; that for `Cc1cccc(CC(=O)N2CCc3c2ccc(-c2cn(C)c4ncnc(N)c24)c3F)n1` was 4.42; that for `Cc1ccc(F)c(NC(=O)Nc2ccc(-c3cccc4[nH]nc(N)c34)cc2)c1` [Linifanib (ABT-869)] was 3.76. As for `COc1ccc2c(c1)c(C1=C(c3c[nH]c4ccccc34)C(=O)NC1=O)cn2CCCN(C)C`, the figure is 5.54; as for `CCOc1ccn(-c2ccc(F)cc2)c(=O)c1C(=O)Nc1ccc(Oc2ccnc(N)c2Cl)c(F)c1`, 4.21; as for `C=CCc1ccc(O)c(-c2ccc(O)c(CC=C)c2)c1` [Honokiol], 2.76. As for `Cc1cc(Nc2cc(N3CCN(C)CC3)nc(/C=C/c3ccccc3)n2)n[nH]1`, the figure is 3.92; as for `CNC(=O)CN1CCC(Oc2cc3c(Nc4cccc(Cl)c4F)ncnc3cc2OC)CC1` [AZD8931 (Sapitinib)], 4.25.
